# Hit rate of the full screen: of about 310,000 compounds, about 14,000 (4.5%) showed an effect of 50% or more. Effects have a minus sign here. The list comes from a sample in which strong results are over-represented; it also holds similar structures and randomly drawn compounds.
# Target: human ether-à-go-go-related gene (hERG) potassium channel (human, UniProt Q12809)
# Assay: primary screen, population patch clamp on CHO cells stably expressing hERG; higher = less effect of the substance
# 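Also: peak tail current of the secondary pulse compared with the same well before compound.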
# Chain of human ether-à-go-go-related gene (hERG) potassium channel (Q12809 whole entry, looked up): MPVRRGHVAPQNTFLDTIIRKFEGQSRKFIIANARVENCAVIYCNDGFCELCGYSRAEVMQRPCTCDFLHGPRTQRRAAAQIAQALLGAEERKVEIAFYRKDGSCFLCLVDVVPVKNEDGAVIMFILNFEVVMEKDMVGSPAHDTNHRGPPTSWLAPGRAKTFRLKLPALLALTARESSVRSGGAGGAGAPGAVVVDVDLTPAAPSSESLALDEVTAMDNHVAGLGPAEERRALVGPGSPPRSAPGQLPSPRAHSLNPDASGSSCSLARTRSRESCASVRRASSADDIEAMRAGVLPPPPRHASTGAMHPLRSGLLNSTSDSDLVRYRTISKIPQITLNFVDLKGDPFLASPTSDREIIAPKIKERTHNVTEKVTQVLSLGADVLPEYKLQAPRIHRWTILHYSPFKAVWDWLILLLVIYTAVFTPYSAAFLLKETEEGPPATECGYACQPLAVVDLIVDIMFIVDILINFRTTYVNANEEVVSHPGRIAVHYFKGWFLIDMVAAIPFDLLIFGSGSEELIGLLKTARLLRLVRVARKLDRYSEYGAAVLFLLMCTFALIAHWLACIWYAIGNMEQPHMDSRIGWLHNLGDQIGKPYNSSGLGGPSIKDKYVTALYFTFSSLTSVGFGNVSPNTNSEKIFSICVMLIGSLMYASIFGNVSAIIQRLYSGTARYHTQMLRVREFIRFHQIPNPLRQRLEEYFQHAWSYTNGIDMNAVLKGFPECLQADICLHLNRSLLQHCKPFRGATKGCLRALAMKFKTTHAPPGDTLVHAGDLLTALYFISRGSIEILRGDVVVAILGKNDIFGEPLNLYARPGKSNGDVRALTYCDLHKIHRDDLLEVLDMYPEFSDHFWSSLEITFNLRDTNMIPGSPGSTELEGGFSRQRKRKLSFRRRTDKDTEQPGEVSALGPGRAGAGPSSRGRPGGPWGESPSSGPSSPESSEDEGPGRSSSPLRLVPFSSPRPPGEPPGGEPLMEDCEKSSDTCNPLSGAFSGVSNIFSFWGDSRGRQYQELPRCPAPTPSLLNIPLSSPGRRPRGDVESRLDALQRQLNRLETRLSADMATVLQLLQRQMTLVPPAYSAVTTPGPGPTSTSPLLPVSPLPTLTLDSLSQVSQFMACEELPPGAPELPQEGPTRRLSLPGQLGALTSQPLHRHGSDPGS
row,SMILES,"hERG current change (%, negative = inhibition) at 10uM [%]"
1,CCCNC(=O)c1ccc(S(=O)(=O)c2ccc(OC)cc2)c([N+](=O)[O-])c1,-31.2
2,CCc1sc(C(C2C(=O)CC(C)(C)CC2=O)C2C(=O)CC(C)(C)CC2=O)cc1[N+](=O)[O-],-5.07
3,Cc1onc(-c2ccccc2Cl)c1C(=O)N1CCC(C)CC1,4
4,C#CC[N+](CC)(CC)CC#Cc1ccccc1.[Br-],9.22
5,O=C(Nc1ccccc1C(=O)NCC1CCCO1)c1ccc(Cl)cc1 (stereo not drawn),-34.8
6,CCOC(=O)N1CCc2c(sc3[nH]c(=S)[nH]c(=S)c23)C1,13.4
7,Cn1c(=O)c2[nH]c(COc3ccc(C(C)(C)C)cc3)nc2n(C)c1=O,-55.1
8,CCN(Cc1ccncc1)C(=O)c1cccs1,2
9,O=C(Cc1ccccc1[N+](=O)[O-])NC1CCN(Cc2ccccc2)CC1,-1.68
10,COc1ccc(NC(C)=O)cc1NC(=O)CN1CCN(CC(=O)Nc2ccc(Cl)cc2)CC1,-69.8
11,COC(=O)Cc1ccc(NC(=S)NCc2ccccc2)cc1,0.941
12,CCOc1ccc(Nc2nc(N)c([N+](=O)[O-])c(N3CCN(C)CC3)n2)cc1,-48.3
13,CCOc1ccc(CC(=O)Nc2ccc(S(=O)(=O)N3CCCC3)cc2)cc1,10.4
14,CC12CCC(=O)N1C(C(=O)Nc1ccc(Cl)c(S(=O)(=O)N3CCCCC3)c1)CS2 (stereo not drawn),-34.3
15,CCOC(=O)C1(Cc2ccccc2)CCN(Cc2cccn2-c2cccnc2)CC1,-39
16,CC1(C)C(=O)Nc2ccccc2N1C(=O)COC(=O)CSc1ccc(F)cc1,-2.24
17,Cc1noc(C)c1COc1ccc(CC(=O)NC2CCCCCC2)cc1,39.5
18,O=C(CN1CCN(S(=O)(=O)c2ccc(Cl)cc2)CC1)Nc1ccc(F)cc1F,-78.3
19,O=C(N/N=C/c1cc([N+](=O)[O-])cc([N+](=O)[O-])c1O)C(O)(c1ccccc1)c1ccccc1,-4.37
20,CC[C@H](C)[C@H](NC(=O)OCc1ccccc1)C(=O)OCC(=O)N(C)CC(=O)Nc1ccccc1Cl,-64.5
21,NC(N)=NC(=O)c1nc(Cl)c(N2CCCCCC2)nc1N,-58.6
22,CC(=O)N1c2ccc(N=Cc3cc(Br)cc(Br)c3O)cc2CC1C (stereo not drawn),2.6
23,CCC(C)NC(=O)c1ccccc1NC(=O)/C(=C/c1ccc(OC)cc1)c1ccccc1 (stereo not drawn),3.99
24,C[C@H](NC(=O)c1ccco1)C(=O)N1CCCC1,21.7

row,SMILES,"hERG current change (%, negative = inhibition) at 10uM [%]"
1,CCN(CC(=O)NCc1cccs1)C(=O)CCC(=O)c1ccc(F)cc1,-49.7
2,CCOC(=O)C1(CC2CC2)CCN(Cc2ccc(C(=O)OC)cc2)CC1,-57
3,COc1ccc(C(=O)Nc2ccccc2C(=O)N2CCOCC2)cc1Br,-17.3
4,CCc1ccc(NC(=O)Cc2ccc(-n3cccc3)cc2)cc1,0.973
5,Cc1ccc(Cl)c(OC(=O)c2nn(C(C)C)c(=O)c3ccccc23)c1,-2.19
6,c1cnc(N2CCSCC2)nc1,0.773
7,O=C(CCS(=O)(=O)c1ccc(Cl)cc1)N1CCN(c2ccc(F)cc2)CC1,-76.1
8,CCN(CC)CCN(C(=O)c1ccc([N+](=O)[O-])cc1)c1nc2ccc(OC)cc2s1.Cl,-49.7
9,Cc1ccn2c(CNCC3OCCc4ccccc43)c(C(=O)N3CCCCCC3)nc2c1 (stereo not drawn),-62.9
10,COc1ccc(C(=O)N/C(=C/c2cccs2)C(=O)NC(C)(C)C)cc1OC,5.42
11,Cc1ccc(C2C=C(c3ccccc3)Nc3ncnn32)cc1 (stereo not drawn),-64.7
12,Cc1cccc(C)c1NC(=O)CNc1ccccc1,5.02
13,CCOc1cc(C(=S)N2CCOCC2)ccc1OS(=O)(=O)c1ccccc1[N+](=O)[O-],8.98
14,COc1ccc(-c2nc(CN3CCCCC3c3nccn3C)c(C)o2)c(C)c1C (stereo not drawn),-64.9
15,CSc1nc([O-])cc(=O)n1-c1ccc(F)cc1.[K+],2.86
16,CC(NC(=O)c1ccc(Cl)cc1)C1CC2CCC1C2 (stereo not drawn),2.08
17,c1coc(Cn2c(SCc3nc4ccccc4[nH]3)nnc2-c2cnccn2)c1,-56.3
18,O=C(N/N=C\c1ccc([N+](=O)[O-])o1)C1COc2ccccc2O1 (stereo not drawn),-67.4
19,O=C(O)c1ccc(OCC(O)Cn2c3ccccc3c3ccccc32)cc1 (stereo not drawn),-18.5
20,CC(=O)c1cccc(NC(=S)NC(=O)c2ccc(C)cc2)c1,22.4
21,COCn1c(-c2ccccc2)nc2ccccc21,-5.43
22,O=C(OCc1ccccn1)C1CCN(C(=O)c2ccc(Cl)cc2)CC1,-36
23,O=C(NC(=S)Nc1ccc(CN2CCCCC2)cc1)c1cccc(OCc2ccccc2)c1,-5.83
24,O=C(NCCOc1nc(N2CCCCC2)nc(N2CCOCC2)n1)Nc1ccccc1,-0.098

row,SMILES,"hERG current change (%, negative = inhibition) at 10uM [%]"
1,CCOc1ccc(Nc2ccc3nonc3c2[N+](=O)[O-])cc1,10.6
2,CCC(=O)c1ccc(N2CCN(C(=O)COc3ccccc3F)CC2)c(F)c1,-50.9
3,CCn1cc(C2N3CC4(C)CN2CC(C)(C3)C4=O)c2ccccc21 (stereo not drawn),7.47
4,CN1CCN(c2ccc(NC(=O)c3ccc4c(c3)OCO4)cc2)CC1,-38.3
5,COc1ccc(C)cc1NC(=O)CSc1ccc(Cl)cc1,11.1
6,O=C(c1cnn2c(C(F)F)cc(-c3ccccc3)nc12)N1CCc2ccccc2C1,-15.6
7,COc1ccc2c(c1)CCCN2S(=O)(=O)c1ccc(Cl)cc1,9.65
8,CCN1CCN(C(=O)C2CCN(C(=O)c3cc4sccc4n3CC)CC2)CC1,-2.39
9,Cc1ccc(C(C)C)c(OCC(=O)Nc2ccc(Cl)cn2)c1,-8.82
10,CN1CCN(S(=O)(=O)c2ccc3c(c2)C(C)(C)C(=O)N3C)CC1,14.3
11,CN1C(=O)N(C)C(=O)C2(Cc3cc([N+](=O)[O-])ccc3N(C)C2c2ccccc2)C1=O (stereo not drawn),-17.6
12,CN(C)CCCN(C(=O)c1cccc(N2C(=O)CCC2=O)c1)c1nc2cc3c(cc2s1)OCO3.Cl,-24
13,COc1ccc(-c2c(C#Cc3ccsc3)c3cc(-c4ccc5[nH]ccc5c4)ccc3n2C)cc1,24.1
14,C=C(C)CN=C1NN=C(c2cc(C)n(-c3ccc(C)cc3)c2C)CS1,4.06
15,O=C(NCc1ccco1)c1ccc(Cn2c(=O)c3ccccc3n(Cc3ccc(Cl)cc3)c2=O)cc1,8.16
16,Cc1cccc2c(CC(=O)Nc3ccccc3)noc12,-0.38
17,Cc1cc(C(=O)C(=O)NC(C)C)c(C)n1-c1ccc([N+](=O)[O-])cc1,-22.8
18,Clc1cccc(-c2cc3nc4c(c(N5CCOCC5)n3n2)CCCC4)c1,-6.06
19,O=c1[nH]c(=O)n(Cc2ccc(Oc3ccccc3)cc2)cc1Br,-1.61
20,C=CCn1c(SCC(=O)Nc2cccc(C)c2)nnc1-c1cnccn1,-71.9
21,Cc1c([C@H]2[C@@H](CC#N)C2(C)C)c2ccccc2n1C,-10.4
22,CCCNS(=O)(=O)c1ccc(OCC(=O)N2CCN(Cc3ccc4c(c3)OCO4)CC2)c(C)c1,-61.6
23,O=C(c1ccco1)N1CCN(S(=O)(=O)c2ccc(Oc3ccccc3)cc2)CC1,-31.5
24,CCCOc1ccc2oc(=O)c3c(c2c1)CCCN3C(=O)CN(C)Cc1ccccc1,-29.7

row,SMILES,"hERG current change (%, negative = inhibition) at 10uM [%]"
1,Cc1ccc(S(=O)(=O)N(CC(O)CN2CCOCC2)c2cc(Cl)ccc2Cl)cc1.Cl (stereo not drawn),-31.9
2,Cc1ccc(N(CC2CO2)S(=O)(=O)c2ccc([N+](=O)[O-])cc2)cc1 (stereo not drawn),-69.3
3,COc1cccc(N2CCN(CC(=O)Nc3ccc(-n4cnnn4)cc3)CC2)c1,7.28
4,Cc1nnc(N2C(=O)C(O)=C(C(=O)c3ccco3)C2c2cccc3ccccc23)s1 (stereo not drawn),-0.387
5,Cc1ccc(NC(=O)COC(=O)C2CC3C=CC2C3)cc1S(=O)(=O)N1CCCCC1 (stereo not drawn),-7.32
6,COc1ccc(C[C@H](N)C(=O)N[C@H]2[C@@H](O)[C@H](n3cnc4c(N(C)C)ncnc43)O[C@@H]2CO)cc1.Cl,-5.25
7,C=CCOC(=O)C1=C[C@H](c2ccc(Br)cc2)[C@@H](CCCO)[C@H](OCC)O1,-55.3
8,CCC(C)(C)NC(=O)C(c1ccc(OC)cc1)N(C(=O)CCC(=O)Nc1cc(C)on1)C(C)(C)C (stereo not drawn),-27.1
9,COc1ccc(-n2nc(C(=O)NCC(=O)N3CCN(c4ccccc4OC)CC3)c3ccccc3c2=O)cc1OC,-34.5
10,COC(=O)c1cc2c(C)nn(-c3ccccc3)c2s1,2.91
11,CCCN(CC(=O)Nc1ccccc1C)C(=O)c1ccc(C(=O)c2ccccc2)cc1,-25.9
12,CCN(CC)S(=O)(=O)c1cccc(-c2nnc(SCCCC(=O)c3ccccc3)o2)c1,-23.8
13,COc1ccc(N(C)C(=O)c2cc3c(s2)-c2ccc(Cl)cc2S(=O)(=O)C3)c(OC)c1,-58.5
14,CC(C)CC(NC(N)=O)C(=O)Nc1ccc(Oc2ccccc2)cc1 (stereo not drawn),10.1
15,Cc1cc(=O)n(C)c(=O)n1CCCNc1ccccc1.O=C(O)C(=O)O,-4.01
16,O=C(COC(=O)c1cccnc1)c1ccc(Cl)cc1,4.51
17,CCc1ccccc1NC(=S)N(CCCN1CCOCC1)Cc1cccs1,-53.5
18,COc1ccc(-c2cc3ccccc3n2CC(O)CNCCO)cc1.O=C(O)C(=O)O (stereo not drawn),3.61
19,COc1ccc(/C=N/NC(=O)CNC(=O)C2COc3ccccc3O2)cc1OC (stereo not drawn),-15.7
20,O=C(NNC(=O)c1ccc([N+](=O)[O-])o1)c1ccccc1,-6.59
21,CCc1ccc(CNC(=O)c2ccc(OC)c(OC3CCN(C(C)C)CC3)c2)nc1,-7.31
22,O=S(=O)(c1ccc(N2CCCCCC2)nc1)N1CCCC1,17.2
23,CC(C)=CCN1CCN(Cc2cnc(-c3ccccc3)s2)CC1CCO (stereo not drawn),-49.2
24,Cc1ccc(-n2nnnc2SCC(=O)Nc2cccc(NC(=O)c3ccco3)c2)cc1C,-6.49

# From PMC4336329 (PLoS ONE, 2015)
